High-throughput results as filed in PubChem.
VP16 counter – inhibits Gal4-VP16 luciferase reporter, ROR gamma counter-screen; AID 2546; Drosophila S2 Gal4-VP16 UAS-luciferase, luminescence, 20 h; 310,000 compounds, 3.5% hits; Potency, µM (top dose mostly 53.6 µM), for the others: top-dose activity, negative = inhibition, most hits filed as inhibitors;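 further: Gal4-VP16 expression switched on by copper sulfate through the metallothionein promoter; nearly all actives have a fitted effect of over 50% in size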
TDP1 cell CPT – growth inhibition of DT40 Tdp1-/-;hTDP1 cells with camptothecin (screen for TDP1 inhibitors). chicken DT40 Tdp1-/-;hTDP1 cells + 20 nM CPT, ATP luminescence, 48 h. Potency, µM (titrated, usually from 46.2 µM), without a hit: at the top dose activity change, negative = growth inhibition, usual class: inhibitors. 420,000 compounds, 12% hits; further: nearly all actives have a fitted effect of over 55% in size
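Cell growth measured by CellTiter-Glo luminescence after a minimum 48 h, 37 C compound exposure with 20 nM CPT in Tdp1-knockout DT40 cells stably expressing hTDP1, seeded 400/well; qHTS titration format.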
ALOX12 inh – inhibitors of human 12S-lipoxygenase ALOX12; P18054; purified 12hLO, xylenol orange hydroperoxide absorbance; Potency, µM (top dose mostly 108 µM), for inactives: at the top dose activity change, negative = inhibition, hits mostly inhibitors; 580,000 compounds, 1.1% hits; AID 1671190
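Purified human 12hLO (150 nM final) in 25 mM Hepes, 0.01% Triton X-100, pH 7.0 was preincubated 15 min at room temperature with compound. Then 40 uM arachidonic acid was added, 30 min. Hydroperoxide was read by Fe-XO absorbance ratio 573/405 nm.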
RORg inh – inhibitors of mouse ROR gamma transcriptional activity | P51450 | Drosophila S2 Gal4-RORgamma UAS-luciferase reporter, 20 h | 310,000 compounds, 5.4% hits | Potency, µM (titrated, usually from 53.6 µM), inactives show top-dose activity change, negative = inhibition, usual class: inhibitors; further: nearly all actives have a fitted effect of over 60% in size
Target sequence (P51450 whole entry, looked up, the tested form may be a part): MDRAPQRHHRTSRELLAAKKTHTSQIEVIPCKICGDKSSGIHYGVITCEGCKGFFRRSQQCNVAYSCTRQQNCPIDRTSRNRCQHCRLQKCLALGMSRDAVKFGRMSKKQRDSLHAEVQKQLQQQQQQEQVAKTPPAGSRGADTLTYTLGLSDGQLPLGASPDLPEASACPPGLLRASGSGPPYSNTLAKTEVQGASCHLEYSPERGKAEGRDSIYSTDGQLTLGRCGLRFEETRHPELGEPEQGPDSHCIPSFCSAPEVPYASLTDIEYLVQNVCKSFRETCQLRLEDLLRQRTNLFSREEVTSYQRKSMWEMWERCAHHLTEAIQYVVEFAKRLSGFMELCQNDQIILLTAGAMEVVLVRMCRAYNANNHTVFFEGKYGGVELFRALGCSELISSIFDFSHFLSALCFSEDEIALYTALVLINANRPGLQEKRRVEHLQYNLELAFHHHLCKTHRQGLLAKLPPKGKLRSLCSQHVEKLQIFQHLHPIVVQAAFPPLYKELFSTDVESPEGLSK
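Drosophila Schneider cells stably carrying a metallothionein-driven Gal4 DBD–ROR gamma fusion and a UAS-Photinus luciferase reporter were exposed to compound for 1 hr, then induced with copper sulfate (700 uM final) for 20 hr at ambient temperature before luminescence reading.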
DT40 TDP1 no CPT – qHTS for Inhibitors of human tyrosyl-DNA phosphodiesterase 1 (TDP1): qHTS in cells in absence of CPT | DT40 Tdp1-/- hTDP1 cells, no CPT, ATP luminescence, 48 h | Potency, µM (highest dose often 46.2 µM), without a hit: top-dose activity change, negative = growth inhibition, most hits filed as inhibitors | 420,000 compounds, 15% hits; further: nearly all actives have a fitted effect of over 55% in size
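Camptothecin absent (DMSO only). Human TDP1-complemented DT40 knockout cells, 400 cells/well, 37 °C for minimum 48 hr; ATP measured via CellTiter-Glo, 30 min dark incubation, luminescence.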
ELG1 repair inh – ELG1-dependent DNA repair inhibition | HEK293T ELG1-luciferase reporter, luminescence, 16 h; DNA damage induced by 5-fluorouridine | Potency, µM (doses to about 46.1 µM), without a hit: top-dose activity change, negative = inhibition, most hits filed as inhibitors | 330,000 compounds, 2.3% hits; further: nearly all actives have a fitted effect of over 55% in size
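DMSO vehicle served as the neutral condition. Each well held 2,000 cells given 5-fluorouridine plus compound; after 16 hr at 37 °C/5% CO2, ONE-Glo was added and luciferase measured 30 min later.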
* = called active by the depositor; ? = inconclusive; nt = no result shown; [ ] = dose if it differs, or a comment. Rows were chosen to be rich in hits. Some 15% of all compounds tested hit in one or more screens of this group. The call rests on the fitted dose curve; in most records, active means well fitted curve in the direction sought with a large enough effect; inconclusive means small, poorly fitted or top-dose-only effect, or another doubt; inactive means no such curve, though single readings can be large; an effect the other way counts as inactive or inconclusive. On the % scale 0 is the no-effect control and ±100 the full control effect; potency means the concentration at half of the fitted maximal effect.

SMILES | VP16 counter | TDP1 cell CPT | ALOX12 inh | RORg inh | DT40 TDP1 no CPT | ELG1 repair inh
Cc1nc(SCC(=O)c2cccc([N+](=O)[O-])c2)n[nH]1 | ? | ? | ? | 13µM* | ? | -2%
CNC(=O)NC(=O)CN(C)Cc1ccc(C(=O)NC2CC2)cc1 | nt | nt | 68% | nt | nt | nt
O=C(CN1CCN(S(=O)(=O)c2ccc(Cl)cc2)CC1)Nc1ccc2c(c1)OCCO2 | -2% | ? | 0% | 17% | 15µM* | -4%
Cc1ccccc1NCC(=O)Nc1cc(S(=O)(=O)N2CCCCC2)ccc1C | nt | ? | 158% | nt | 21µM* | -12%
FC(F)(F)c1ccc(C2Nc3cccc4cccc(c34)N2)cc1 | 6% | ? | ? | 1% | ? | 3%
CC(C)(C)n1nnnc1C(c1cccnc1)N1CCN(c2ccccc2F)CC1 (configuration not stated) | 0% | 0% | 0% | 28% | 0% | 1%
Cc1cc(C)c2c(C(=O)N(C)Cc3nc(C)no3)cc(C)nc2c1 | nt | nt | 93% | nt | nt | nt
Cc1ccc(C)c(N2CCN(S(=O)(=O)c3cc(C(=O)Nc4ccccc4C(F)(F)F)ccc3F)CC2)c1 | nt | 12µM* | -16% | nt | 13µM* | nt
CCc1nc2c(OCCOC)cccn2c1N(C)C(=O)Nc1ccccc1OC | nt | -6% | 2% | nt | -5% | nt
O=C(CSc1nc2ccccc2c(=O)[nH]1)Nc1ccc(C(=O)O)cc1 | -13% | 4% | -2% | -10% | -3% | 22%
COc1cc(OC)c2c(C)c(CC(=O)Nc3ccc4c(c3)OCO4)c(=O)oc2c1 | nt | nt | -4% | nt | nt | nt
CC(NC(=O)Cc1cccc2cccnc12)c1ccccc1 (configuration not stated) | nt | nt | -1% | nt | nt | nt
O=[N+]([O-])c1ccc2c(c1)CNc1ccccc1O2 | -4% | -6% | 0% | 2% | -22% | 2%
Cc1noc(C)c1-c1ccc2ncnc(N3CCN(C)CC3)c2c1 | -5% | ? | -25% | ? | ? | nt
NC(=S)N/N=C/c1cccc([N+](=O)[O-])c1 | nt | nt | -11% | nt | nt | nt
c1cnn(-c2ccc(-c3nc(C4CCOC4)no3)cc2)c1 (configuration not stated) | nt | nt | 21% | nt | nt | nt
CCOC(=O)c1ccc(NC(=O)CSc2nccn2Cc2ccccc2OC)cc1 | nt | nt | 10% | nt | nt | nt
COc1ccc(S(=O)(=O)N2CCCC(C(=O)Nc3cccc(C(C)=O)c3)C2)cc1 (configuration not stated) | 4.5µM* | ? | -7% | ? | ? | ?
COc1cccc(Nc2ncc3nc(C)c(=O)n(CCC#N)c3n2)c1 | 1% | 0.23µM* | 0% | 26% | 0.92µM* | nt
O=S1(=O)CC(N2CCCC2)CN1Cc1ccc(F)cc1 (configuration not stated) | nt | -1% | ? | nt | -25% | nt
C[C@H](NCc1c[nH]c2ccccc12)c1ccccc1 | -19% | 21µM* | 87% | ? | ? | 12%
C=CCn1c(-c2csc(-c3ccc(Cl)cc3)n2)n[nH]c1=S | 1.8µM* | -9% | ? | ? | -7% | 3%
CC1(C)CNC(=O)c2sc(N3CCOCC3)nc2C1 | -10% | 8.2µM* | 18% | -24% | 21µM* | nt
O=C(CCCc1nc(-c2ccc(Cl)cc2)no1)Nc1cccnc1 | 11µM* | 16µM* | 0% | 16µM* | 15µM* | ?
O=C(c1ccc(Cl)cc1)C(CN1CCCC1)c1ccccc1 (configuration not stated) | 5.6µM* | 4.1µM* | 0% | 11µM* | 4.1µM* | ?
SMILES | VP16 counter | TDP1 cell CPT | ALOX12 inh | RORg inh | DT40 TDP1 no CPT | ELG1 repair inh
c1ccc2c(c1)ncn2CCN1CCCCC1 | 2% | -3% | ? | -6% | -7% | -3%
Cc1nc2scc(C)n2c(=O)c1S(=O)(=O)Nc1ccc(OC(F)(F)F)cc1 | ? | 21µM* | 8% | ? | 15µM* | 3%
CSc1ccc(NC(=O)CC2C=CCC2)cc1 (configuration not stated) | nt | nt | -4% | nt | nt | nt
C=CCN(Cc1ccccc1OCC)C(=O)c1ccc(N(C)S(C)(=O)=O)cc1 | nt | nt | -2% | nt | nt | nt
CC1=NN(c2nc3ccccc3[nH]2)C(=O)/C1=C/N(C)C | ? | 4.6µM* | nt | 5µM* | ? | 22%
S=c1nc[nH]c2c1cnn2Cc1ccccc1 | ? | 10µM* | ? | 22µM* | 3.7µM* | -19%
CC(=O)Oc1ccc2cc(-c3nc(-c4ccc(C)cc4)no3)c(=O)oc2c1 | nt | nt | -20% | nt | nt | nt
COC(=O)C1=C(C)N(Cc2ccccc2)C(=O)/C1=C\c1ccco1 | 20% | ? | -20% | 55% | 18µM* | -14%
COc1ccccc1NC(=O)Nc1nc(CC(=O)Nc2cccc(F)c2)cs1 | nt | ? | -10% | nt | ? | ?
Cc1nn(Cc2ccc(C(=O)N3CCCC3)o2)c(C)c1[N+](=O)[O-] | nt | -16% | 11% | nt | 18% | -2%
C=CCN1CCc2c(cc(O)c(O)c2Br)[C@@H](c2ccccc2)C1 | nt | ? | ? | nt | 7.3µM* | nt
Cn1c(=O)c2c(-c3ccccc3)n(-c3ccccc3Br)cc2n(C)c1=O | nt | 4.6µM* | -11% | nt | 5.2µM* | nt
COc1cc(/C=N/NC(N)=S)ccc1OC(=O)c1ccc(C)cc1 | ? | -20% | ? | 20µM* | -18% | ?
N#Cc1nc(-c2ccc([N+](=O)[O-])cc2)oc1N1CCN(CCO)CC1 | nt | nt | -27% | nt | nt | nt
CC(=O)c1ccc(OCC(O)CN2CCCC(C(F)(F)F)C2)cc1 (configuration not stated) | nt | nt | -2% | nt | nt | nt
Cc1cc(C)n2nc(C(=O)N/N=C/c3c4ccccc4cc4ccccc34)nc2n1 | 18µM* | 23µM* | -11% | 35µM* | 21µM* | ?
CS(=O)(=O)N(Cc1ccc(Cl)cc1)c1ccc(C(=O)N2CCN(c3ccccc3)CC2)cc1 | ? | ? | ? | 31% | ? | ?
CC(C)(C)C(=O)N(Cc1ccc2cc[nH]c2c1)C1CC1 | nt | nt | -5% | nt | nt | nt
Cc1ccc(-n2nnnc2SCC(=O)NCCC2=CCCCC2)c(C)c1 | 2% | -11% | -4% | -10%[10 µM] | ? | -8%
COc1ccc(C(=O)C(CN2CCCC2)c2ccccc2)cc1 (configuration not stated) | ? | 4µM* | -7% | ? | 3.2µM* | 16µM*
CN(Cc1ccccc1C(F)(F)F)C(=O)Cc1ccccn1 | nt | nt | 70%[176 µM] | nt | nt | nt
COc1ccc(-c2nc3ccc(C)cn3c2Cc2ccccc2)cc1OC | nt | 18µM* | ? | nt | 23µM* | nt
